RE007 growth inh: qHTS Assay for Inhibitors of the HIV-1 protein Vpr. S. pombe RE007 Vpr strain, BacTiter-Glo ATP luminescence, 24 h. Potency, µM (series often up to 92.2 µM), without a hit: at the highest dose activity change, negative = less growth, most hits filed as inhibitors. 360,000 tested, 0.21% active; active means well fitted falling curve with a large enough effect; inconclusive means small, poorly fitted or top-dose-only effect; inactive means no such curve, though single readings can be large or run the other way; further: nearly all actives have a fitted effect of over 50% in size
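Fission yeast strain RE007, carrying one chromosomally integrated HIV-1 vpr copy, was seeded at OD 0.01 in PMG+AL medium with 23 nL pinned compound. After 24 h at 30 °C and 99% humidity, viability was read by BacTiter-Glo luminescence.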
Giardia FBPA inh-1: qHTS Assay for Inhibitors of Fructose-1,6-bisphosphate Aldolase from Giardia Lamblia. A8B2U2. purified Giardia FBPA. Potency, µM (highest dose often 59.6 µM), for inactives: at the highest dose activity, negative = inhibition, actives largely listed as inhibitors. 290,000 tested, 0.71% active; further: nearly all actives have a fitted effect of over 55% in size
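Giardia FBPA (40 nM reagent) was preincubated 10 min at RT with compound (up to 57.5 uM final), then substrate plus GAPDH/TPI/NAD/arsenate coupling system with diaphorase/resazurin was added; resorufin fluorescence (525/598 nm) was read after 20 min.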
LmPK inhibitor: qHTS Assay for Inhibitors of Leishmania Mexicana Pyruvate Kinase (LmPK); Q27686; Potency, µM (titrated, usually from 57.5 µM), for inactives: at the top dose activity change, negative = inhibition, actives largely listed as inhibitors; AID 1721, 2009; purified LmPK, Kinase-Glo ATP luminescence, 1 h; 290,000 tested, 0.37% active
Target sequence (Q27686 whole entry, looked up): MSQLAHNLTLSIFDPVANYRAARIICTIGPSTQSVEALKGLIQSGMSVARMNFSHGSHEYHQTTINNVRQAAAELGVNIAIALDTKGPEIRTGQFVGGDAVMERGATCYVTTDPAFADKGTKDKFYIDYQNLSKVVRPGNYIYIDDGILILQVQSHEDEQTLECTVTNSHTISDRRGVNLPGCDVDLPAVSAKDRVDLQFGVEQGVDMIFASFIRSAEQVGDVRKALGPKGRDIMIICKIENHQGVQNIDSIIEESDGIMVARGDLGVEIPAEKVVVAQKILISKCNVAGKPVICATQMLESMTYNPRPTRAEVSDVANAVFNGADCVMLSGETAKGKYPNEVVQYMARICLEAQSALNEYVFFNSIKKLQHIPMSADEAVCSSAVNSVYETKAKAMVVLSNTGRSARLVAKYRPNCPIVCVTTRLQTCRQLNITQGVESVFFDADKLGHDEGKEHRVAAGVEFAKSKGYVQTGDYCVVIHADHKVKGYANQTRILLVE
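0.1 nM LmPK, 0.5 mM PEP, 0.1 mM ADP; 50 mM imidazole pH 7.2, 7 mM MgCl2, 50 mM KCl; 1 h RT. Kinase-Glo luminescence readout, normalized to no-enzyme (full inhibition) and uninhibited wells.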
AmpC inh no detg: qHTS Inhibitors of AmpC Beta-Lactamase (assay without detergent); 330,000 tested, 0.52% active; AmpC nitrocefin hydrolysis, absorbance 480 nm, 0.0001% Triton; Potency, µM (highest dose often 57.1 µM), inactives show at the highest dose activity change, negative = inhibition, actives largely listed as inhibitors; P00811;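 further: plate controls were no compound for no effect and no enzyme for full effect; nearly all actives have a fitted effect of over 20% in size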
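AmpC (5.3 nM in the dispensed reagent) in 20 mM phosphate pH 7.0 with 0.01% (detergent screen) or 0.0001% Triton X-100 was preincubated with compounds for 15 min at room temperature. Nitrocefin was then added from an 800 uM solution, and hydrolysis was followed at 480 nm.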
TbPYK inhibitor: qHTS of Trypanosoma Brucei Inhibitors. pyruvate kinase (Trypanosoma brucei), Q57TT1. TbPYK enzyme, Kinase-Glo Plus ATP luminescence, 45 min. Potency, µM (series often up to 76.8 µM), without a hit: at the top dose activity, negative = inhibition, actives largely listed as inhibitors. 410,000 tested, 0.12% active. AID 624173, 2012; further: nearly all actives have a fitted effect of over 50% in size
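Luminescent Kinase-Glo Plus end-point after 45 min room-temperature reaction of T. brucei pyruvate kinase started with 130 uM ADP (final). Buffer TEA 50 mM pH 7.2 with KCl, MgCl2, BSA, Tween-20; titration-based qHTS with fitted concentration-effect curves.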
AmpC inh detg: qHTS Inhibitors of AmpC Beta-Lactamase (assay with detergent); P00811; AmpC hydrolysis of nitrocefin, absorbance 480 nm, 0.01% Triton; Potency, µM (series often up to 114 µM), for the others: at the top dose activity change, negative = inhibition, actives largely listed as inhibitors; 370,000 tested, 0.041% active;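 further: 0% = no-compound wells and -100% = no-enzyme wells; nearly all actives have a fitted effect of over 25% in size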
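20 mM phosphate pH 7.0 + 0.01% (detergent screen) or 0.0001% Triton X-100; 5.3 nM AmpC reagent; cpd preinc 15 min RT; nitrocefin (800 uM stock) to start; A480 q20 s × 4 min; Activity was normalised to no-enzyme and no-compound control wells.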
Giardia growth: qHTS Assay for Inhibitors of Fructose-1,6-bisphosphate Aldolase from Giardia Lamblia: Giardia lamblia growth inhibition. 1,500 tested, 5% active. Giardia lamblia trophozoite growth inhibition. Potency, µM (titrated, usually from 57.5 µM), for the others: at the top dose activity change, negative = inhibition, hits mostly inhibitors. shares compounds with Giardia FBPA inh-1. AID 2785, 2010;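 further: trophozoites exposed to compound for 48 h at 37 °C; nearly all actives have a fitted effect of over 70% in size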
Mammalian tox: qHTS Assay for Inhibitors of Fructose-1,6-bisphosphate Aldolase from Giardia Lamblia: Mammalian cellular toxicity | shares compounds with Giardia FBPA inh-1 | mammalian cell viability counter-screen, qHTS | Potency, µM (titrated, usually from 57.5 µM), for inactives: at the highest dose viability change, negative = toxicity, actives largely listed as inhibitors | 1,500 tested, 4% active | AID 2786, 2010;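 further: Chinese hamster ovary cells used as mammalian cytotoxicity surrogate; viability measured as cellular ATP by luminescence; compound exposure lasted 48 h before reading; nearly all actives have a fitted effect of over 60% in size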
Giardia FBPA inh-2: qHTS Assay for Inhibitors of Fructose-1,6-bisphosphate Aldolase from Giardia Lamblia: Primary screen confirmation; Potency, µM (titrated, usually from 57.5 µM), for the others: at the top dose activity change, negative = inhibition, hits mostly inhibitors; purified Giardia aldolase enzyme activity, qHTS; 1,500 tested, 5% active; AID 2787, 2010; shares compounds with Giardia FBPA inh-1; further: nearly all actives have a fitted effect of over 45% in size
Rabbit FBPA inh: qHTS Assay for Inhibitors of Fructose-1,6-bisphosphate Aldolase from Giardia Lamblia: Rabbit FBPA Selectivity; Potency, µM (top dose mostly 57.5 µM), inactives show top-dose activity, negative = inhibition, most hits filed as inhibitors; Rabbit muscle FBPA enzyme inhibition, selectivity counter-screen; 1,500 tested, 4% active; shares compounds with Giardia FBPA inh-1; AID 2794, 2010; further: nearly all actives have a fitted effect of over 60% in size
GAPDH coupling: qHTS Assay for Inhibitors of Fructose-1,6-bisphosphate Aldolase from Giardia Lamblia: Coupling assay counterscreen confirmation | shares compounds with Giardia FBPA inh-1 | AID 2795, 2010 | 1,500 tested, 6% active | Potency, µM (titrated, usually from 57.5 µM), inactives show at the top dose activity change, negative = inhibition, usual class: inhibitors | GAPDH coupling enzyme counterscreen, biochemical, qHTS; further: nearly all actives have a fitted effect of over 55% in size
Starred values were filed as active, the others as inactive; ? = inconclusive; nt = no result given; ! = not confirmed by another sample; [ ] = another dose, or the depositor's remark. The list is not random: actives were taken first. Their share in the collection is about 1.4%. Unless noted, the call rests on the fitted dose curve; in most records, active means well fitted curve in the direction sought with a large enough effect; inconclusive means small, poorly fitted or top-dose-only effect, or another doubt; inactive means no such curve, though single readings can be large; an effect the other way counts as inactive or inconclusive. Unless noted, on the % scale 0 is the no-effect control and ±100 the full control effect; potency means the concentration at half of the fitted maximal effect.

SMILES	RE007 growth inh	Giardia FBPA inh-1	LmPK inhibitor	AmpC inh no detg	TbPYK inhibitor	AmpC inh detg	Giardia growth	Mammalian tox	Giardia FBPA inh-2	Rabbit FBPA inh	GAPDH coupling
Cc1ccc(-c2nc3ccccc3[nH]2)cn1	?	?	-29%	165%	-15%	?	nt	nt	nt	nt	nt
COc1ccc2nc(SCC(=O)Nc3c(C)cccc3C)[nH]c2c1	2%	-3%	0%	-10%	3%	-2%	nt	nt	nt	nt	nt
CC(=O)Nc1ccc2sc(NC(=O)CN3CCOCC3)nc2c1	5%	4.5µM*	5%	-4%	-3%	?	?	-17%	7%	10%	0%
COc1cc(-c2nc(C(=O)NCC3CCCO3)cc3c2[nH]c2ccccc23)cc(OC)c1OC (stereo not drawn)	0%	8.9µM*	?	253%	-9%	-8%	-9%	40µM*	-1%	-9%	-1%
O=C(Cc1ccccc1)N1CCN(Cc2ccc(F)cc2)CC1	6%	28µM*	-2%	9%	14%	?	2%[10.4 µM]	5%	6%	18%	9%
O=C(c1ccc2c(=O)n(C3CCCC3)c(=S)[nH]c2c1)N1CCCCCC1	8%	18µM*	12%	-32%	-11%	-6%	3%[10.4 µM]	-10%	6%	3%	8%
O=C(Nc1ccccc1)Oc1ccc[nH]c1=O	-8%	1.4µM*	-7%	-8%	7%	-4%	13%[38.3 µM]	?	0.23µM*	0.73µM*	2.6µM*
COc1ccc(-c2cc(-c3cc(OC)ccc3O)[nH]n2)cc1	?	-6%	2%	-33%	?	?	nt	nt	nt	nt	nt
Cc1onc(-c2c(Cl)cccc2Cl)c1C(=O)NC(=S)N1CCOCC1	13%	4µM*	-28%	-21%	-13%	-7%	-4%[38.3 µM]	?	-6%	5%	3%
COc1ccc(NCc2cc3cc4c(cc3n(CC(=O)Nc3ccccc3)c2=O)OCO4)cc1	nt	nt	nt	nt	7%	18%	nt	nt	nt	nt	nt
CCc1nnc2c3ccccc3nc(N3CCN(c4cc(C)ccc4C)CC3)n12	nt	nt	nt	nt	3%	13%	nt	nt	nt	nt	nt
O=C(CSC(=S)N1CCCC1)c1cc(Br)cc(Br)c1O	-5%	14µM*	2%	?	-7%	-5%	?	25µM*	-23%	-26%	?
COCCCNC(=O)c1oc2c(c1C)-c1nn(Cc3ccccc3Cl)cc1CC2	nt	nt	nt	nt	7%	22%	nt	nt	nt	nt	nt
COc1ccc(C(=O)Oc2cccnc2)cc1	-12%	9%	9%	-13%	1%	?	nt	nt	nt	nt	nt
CSc1ccc(-c2sc(Nc3cccc4ccccc34)n[n+]2-c2ccccc2)cc1	-9%	25µM*	-1%	-19%	-21%	?	14%	-21%	-20%	-20%	-24%
O=C(Nc1nnc(-c2ccco2)o1)c1ccc(S(=O)(=O)N2CCCC2)cc1	16%	5µM*	1%[11.5 µM]	-24%	6%	7%	0%[10.4 µM]	-6%	11%	12%	-15%
CCN1CCc2c(sc(NC(=O)Cc3ccccc3)c2C(=O)OC)C1	2%	14µM*	-4%	-1%	5%	-3%	5%[10.4 µM]	4%	9%	12%	16%
COc1cc(NC(C)CCc2ccccc2)cc(OC)c1OC (stereo not drawn)	-6%	13µM*	-2%	-23%	0%	-10%	-10%[10.4 µM]	-25%	?	?	?
Cc1nc(NC(=O)CN2CCN(c3ccccc3F)CC2)sc1C(=O)N(C)C	-18%	3.2µM*	5%	7%	3%	-3%	0%[10.4 µM]	-1%	4%	5%	-13%
Oc1c(/C=N/c2ncn[nH]2)ccc2ccccc12	-5%	8.9µM*	-21%	-13%	0%	?	19%	6%	8.9µM*	40µM*	?
O=C(N/N=C/c1ccccn1)c1cccc(S(=O)(=O)N2CCCC2)c1	11%	16µM*	3%	-8%	1%	8%	4%[10.4 µM]	5%	6%	7%	0%
CC(CNC(=O)C1CCN(Cc2cc3ccccc3n2Cc2ccccc2)CC1)c1ccccc1 (stereo not drawn)	nt	nt	nt	nt	-5%	9%	nt	nt	nt	nt	nt
CCc1nnc(NC(=O)CN2CC(C)OC(C)C2)s1 (stereo not drawn)	-8%	3.5µM*	-1%	-27%	-7%	-8%	14%[10.4 µM]	-6%	3%	7%	7%
CCN(CC)S(=O)(=O)c1ccc2nc(NC(=O)c3cncc(Br)c3)sc2c1	nt	nt	nt	nt	0%	17%	nt	nt	nt	nt	nt
CC(Oc1ccc(Br)cc1)C(=O)Nc1ncn[nH]1 (stereo not drawn)	nt	nt	nt	nt	1%	3%	nt	nt	nt	nt	nt
O=C(O)c1ccc2cccc(O)c2n1	23%	2.2µM*	3%	-21%	9%	-5%	?	21%	?	-28%	?

Source: PubChem BioAssay (National Center for Advancing Translational Sciences (NCATS))
